Reference: PubChem BioAssay (NCATS)
Inconclusive results are not listed. Entries that show only a call come without a potency. Unmarked numbers belong to inactive results. Active and inactive are the calls of the source. Calls follow the shape of the dose curve; as a rule, active = well fitted inhibition curve with a large enough effect; inconclusive = small, poorly fitted or top-dose-only effect; inactive = flat fitted curve, though single readings scatter.

Assay: P-glycoprotein substrates identified in KB-8-5-11 adenocarcinoma cell line, qHTS therapeutic library screen (AID 1346987); also: nearly all actives have a fitted effect of over 65% in size; as to activity change, negative = cytotoxicity: series mostly up to about 44 µM
Method in brief: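 Human cervical adenocarcinoma KB-8-5-11 cells, selected in colchicine to over-express P-gp and assayed without it, were exposed for 72 h to titrated compounds. An ATP-based luminescent viability signal gave AC50.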
Potency is read from the fitted curve at half-maximal effect.

Compound: CC1CC(=O)C2=C(CCC3(O)C(O)c4c(O)cccc4C(=O)C23O)C1 (configuration not stated)
- Potency: inactive

Compound: O=C(Nc1nc2ccccc2n1CCc1ccccc1)c1ccccc1
- Potency: inactive

Compound: C=C(C)[C@@H]1CC[C@]2(C)CC[C@]3(C)[C@H](CC[C@@H]4[C@@]5(C)CC[C@@H](O)C(C)(C)[C@@H]5CC[C@]43C)[C@@H]12
- Potency: inactive

Compound: C[C@H](O)[C@H](O)/C=C/c1cccc(O)c1CO
- Potency: inactive

Compound: Cc1ccc(-c2c(C(=O)CF)n(CCCO)c3ncnc(N)c23)cc1
- Potency: inactive

Compound: CC(O)/C=C/C1C(C)C(O[C@@H]2O[C@H](CO)[C@@H](O)[C@H](O)[C@H]2O)C(O)CC1(C)C (some centres not stated)
- Potency: inactive

Compound: C=C1CCC2C(C(C)(C)O)CCC2(C)CC(O)C(=C)CCC1O (configuration not stated)
- Potency: inactive

Compound: Oc1ccc(CNc2ccccc2F)c2cccnc12
- Potency: 6.51 µM (active)

Compound: COc1ccc(N(C)c2nc(C)nc3ccccc23)cc1
- Potency: 0.0065 µM (active)

Compound: CCN(CC)CCN(Cc1ccc(-c2ccc(C(F)(F)F)cc2)cc1)C(=O)Cn1c(SCc2ccc(F)cc2)nc(=O)c2c1CCC2
- Potency: 18.4 µM (active)

Compound: CCCOC(c1cc2nccc(C(=O)O)c2[nH]1)c1ccccc1Cl (configuration not stated)
- Potency: inactive

Compound: CCN1CCN(Cc2ccc(NC(=O)Nc3ccc(Oc4cc(NC)ncn4)cc3)cc2C(F)(F)F)CC1
- Potency: inactive

Compound: Cc1cc(NC(=O)Nc2ccc(F)c(F)c2)n(-c2ccccc2)n1
- Potency: inactive

Compound: O=C(/C=C/c1cccc(S(=O)(=O)Nc2ccccc2)c1)NO
- Potency: 2.82 µM (active)

Compound: O=C(NCc1ccccn1)Nc1nnc(-c2ccco2)o1
- Potency: inactive

Compound: C[C@@H]1CN(Cc2ccccc2)C[C@H]1c1nc2c(cnn2C2CCOCC2)c(=O)[nH]1
- Potency: inactive

Compound: COc1cc2c(cc1O)[C@H](c1ccc(O[C@@H]3O[C@H](CO)[C@@H](O)[C@H](O)[C@H]3O)c(OC)c1)[C@@H](CO)[C@](O)(CO)C2
- Potency: inactive

Compound: CC(C)(C)Nc1nc2cc(Cl)c(Cl)cc2nc1S(C)(=O)=O
- Potency: 14.6 µM (active)

Compound: O=C(O)CC1CCC(c2ccc(-c3ccc4nc(C(=O)NCc5ccc(OC(F)(F)F)cc5)cn4c3)cc2)CC1 (configuration not stated)
- Potency: inactive

Compound: COc1cc2c(cc1OC)[C@@H]1[C@H](O)[C@@H](OC)C=C3CCN(C2)[C@H]31
- Potency: 5.7 µM (active)

Compound: C=C[C@H]1[C@H](O[C@@H]2O[C@H](CO)[C@@H](O)[C@H](O)[C@H]2O)OC=C(C(=O)OC)[C@H]1CCOC(=O)c1cc(O)c(O)c(O)c1
- Potency: inactive

Compound: C[C@@H](Oc1cc(-n2cnc3ccc(OC4CCN(C)CC4)cc32)sc1C(N)=O)c1ccccc1C(F)(F)F
- Potency: 0.206 µM (active)

Compound: CNCc1ccc(-c2cc(-c3nc(-c4ccc(S(=O)(=O)C(C)C)cc4)cnc3N)on2)cc1
- Potency: 1.3 µM (active)

Compound: CC1CCC2C(C(=O)O)=COC(O[C@@H]3O[C@H](CO)[C@@H](O)[C@H](O)[C@H]3O)C12 (some centres not stated)
- Potency: inactive

Compound: CC1=C(C(=O)OCc2ccccc2)C(c2ccc(-c3ccccc3)cc2)NC(=O)N1CCCCCC(=O)O (configuration not stated)
- Potency: inactive

Compound: CC[C@@H](N)CNc1ccnc(-c2cc(-c3cnn(C)c3)ccc2O)n1
- Potency: 5.17 µM (active)

Compound: OCCc1ccc(O[C@@H]2O[C@H](CO)[C@@H](O)[C@H](O)[C@H]2O)cc1
- Potency: inactive

Compound: COc1cc(N2CCC(N3CCN(C)CC3)CC2)ccc1Nc1ncc(Cl)c(-c2c[nH]c3ccccc23)n1
- Potency: 0.517 µM (active)

Compound: C=C1CCC[C@]2(C)CC[C@@H](C(=C)C(=O)O)[C@H](O)[C@@H]12
- Potency: inactive

Compound: C[C@@H]1CCC2C(C)(C)[C@H](O)CC[C@]2(C)[C@@]12Cc1c(O)cc3c(c1O2)CN([C@@H](CCC(=O)O)C(=O)O)C3=O (some centres not stated)
- Potency: inactive

Compound: CC1(O)CCCC2(C)C1CCC13CC(CO)C(CCC12)C3 (configuration not stated)
- Potency: inactive

Compound: CN1CCN(Cc2ccc(-c3cnc4[nH]cc(-c5ccc6[nH]ccc6c5)c4c3)cc2)CC1
- Potency: 7.31 µM (active)

Compound: CS(=O)(=O)N1CCC(NC(=O)c2[nH]ncc2NC(=O)c2c(Cl)cccc2Cl)CC1
- Potency: 9.2 µM (active)

Compound: CC1(C)CC[C@]2(C(=O)O)[C@H](O)C[C@]3(C)C(=CCC4[C@@]5(C)CC[C@H](O[C@@H]6O[C@H](CO[C@@H]7OC[C@H](O)[C@H](O)[C@H]7O[C@@H]7OC[C@@H](O)[C@H](O)[C@H]7O)[C@@H](O)[C@H](O)[C@H]6O[C@@H]6O[C@H](CO)[C@@H](O)[C@H](O)[C@H]6O)C(C)(C)C5CC[C@]43C)[C@@H]2C1 (some centres not stated)
- activity change, negative = cytotoxicity: 6.47% [at 9.29 µM]

Compound: CC1=C(CO)C(=O)O[C@@H]([C@@H](C)[C@H]2CC[C@H]3[C@@H]4C[C@H]5O[C@]56[C@@H](O)C=CC(=O)[C@]6(C)[C@H]4CC[C@]23C)C1
- Potency: 2.52 µM (active)

Compound: COc1cc(O)cc(C)c1C(=O)OC1C(CO)OC(OC2C(O)C(O)C(O)C(O)C2O)C(O)C1O (configuration not stated)
- Potency: inactive

Compound: C=C(C)C1CCC(C)C12CC(O)C1(C)OC1C2OC(=O)C(N)CCC(=O)O (configuration not stated)
- Potency: inactive

Compound: CC(C)CN(C[C@@H](O)[C@H](Cc1ccccc1)NC(=O)O[C@@H]1CO[C@H]2OCC[C@H]21)S(=O)(=O)c1ccc(N)cc1
- Potency: inactive

Compound: CC1(CCOC2OC(CO)C(O)C(O)C2O)CCC23OC2(C1)C(O)CC1C(C)(C(=O)O)CCCC13C (configuration not stated)
- Potency: inactive

Compound: C=CCC1=C[C@]2(OC)[C@H](C)[C@@H](c3ccc(O)c(OC)c3)O[C@]2(OC)CC1=O
- Potency: inactive

Compound: CCc1cccc(CC)c1NC(=O)c1nn(C)c2c1CCc1cnc(Nc3ccc(C(=O)NC4CCN(C)CC4)cc3OC(F)(F)F)nc1-2
- Potency: 3.55 µM (active)

Compound: CN1CCc2nc(C(=O)N[C@@H]3C[C@@H](C(=O)N(C)C)CC[C@@H]3NC(=O)C(=O)Nc3ccc(Cl)cn3)sc2C1
- Potency: inactive

Compound: C[C@@]12C[C@]3(O)O[C@H](O1)[C@]1(COC(=O)c4ccccc4)[C@H]3C[C@@]12O[C@@H]1O[C@H](CO)[C@@H](O)[C@H](O)[C@H]1O
- Potency: inactive

Compound: O=S(=O)(c1ccc(S(=O)(=O)n2cnc3ccccc32)cc1)N1CCCCCC1
- Potency: inactive

Compound: C=C1CCC2C(C)(C(=O)O)CCCC2(C)C1CC/C(=C\CO)CO (configuration not stated)
- Potency: inactive

Compound: CCOCc1nc2c(N)nc3ccccc3c2n1CC(C)(C)O
- Potency: inactive

Compound: CC(C)C(CO)Nc1nc(Nc2ccc(C(=O)O)c(Cl)c2)c2ncn(C(C)C)c2n1 (configuration not stated)
- Potency: inactive

Compound: COc1cccc(C(=O)N2CCN(C(=O)COc3cccc(C)c3)CC2)c1OC
- Potency: 23.1 µM (active)

Compound: CNC(=O)c1ccccc1Nc1nc(Nc2ccc(N3CCNCC3)cc2)ncc1Cl
- Potency: 0.461 µM (active)

Compound: Cc1cc(OCc2nnc(SC3CCCC3)n2-c2cccnc2)ccc1-c1ccc(S(C)(=O)=O)cc1
- Potency: 2.91 µM (active)

Compound: C[C@@H]1O[C@@H](O[C@H]2[C@H](O)[C@@H](O)[C@H](OC[C@H]3O[C@@H](OC(=O)[C@]45CCC(C)(C)C[C@H]4C4=CCC6[C@@]7(C)CC[C@H](O[C@@H]8OC[C@H](O)[C@H](O[C@@H]9O[C@H](CO)[C@@H](O)[C@H](O)[C@H]9O)[C@H]8O)[C@@](C)(CO)C7CC[C@@]6(C)[C@]4(C)CC5)[C@H](O)[C@@H](O)[C@@H]3O)O[C@@H]2CO)[C@H](O)[C@H](O)[C@H]1O (some centres not stated)
- outcome: inactive [at 9.29 µM]

Compound: Cc1cc(Nc2ncc3cc(-c4c(Cl)cccc4Cl)c(=O)n(C)c3n2)ccc1F
- Potency: 1.3 µM (active)

Compound: CC(C)c1nnc(-c2ccc(-c3ccccc3)nc2)n1-c1cccc2nonc12
- Potency: inactive

Compound: COC(=O)Cc1cc2c(c([N+](=O)[O-])c1)N(C(=O)CC[C@H](N)C(=O)O)CC2
- Potency: inactive

Compound: C[C@@H]1O[C@@H](O[C@@H]2[C@@H](O[C@@H]3O[C@@H](C)[C@H](O[C@@H]4OC[C@H](O)[C@H](O[C@@H]5OC[C@@H](O)[C@H](O)[C@H]5O)[C@H]4O)[C@@H](O[C@@H]4OC[C@](O)(CO)[C@H]4O)[C@H]3O)[C@H](OC(=O)[C@]34CCC(C)(C)C[C@H]3C3=CCC5[C@@]6(C)C[C@H](O)[C@H](O[C@@H]7O[C@H](CO[C@@H]8OC[C@H](O)[C@H](O)[C@H]8O)[C@@H](O)[C@H](O)[C@H]7O)C(C)(C)C6CC[C@@]5(C)[C@]3(C)C[C@H]4O)OC[C@H]2O)[C@H](O)[C@H](O)[C@H]1O (some centres not stated)
- outcome: inactive [at 9.29 µM]

Compound: CN(C)c1ccc2c(c1)OC(N)=C(C#N)C2c1cccc(C(F)(F)F)c1 (configuration not stated)
- Potency: 0.326 µM (active)

Compound: O=C1N=C(N2CCOCC2)CN1c1ccc(Cl)cc1
- Potency: inactive

Compound: COc1ccc(C(=O)n2c(C)c(Cc3cccc(O[C@@H](C)C(=O)O)c3)c3cc(OC(F)(F)F)ccc32)cc1
- Potency: inactive

Compound: CC(C)(C)c1ccc(S(=O)(=O)NCc2ccc(C(=O)Nc3cccnc3)cc2)cc1
- Potency: 1.16 µM (active)

Compound: CC1=C(CCC(C)CC(=O)O)[C@@]2(C)CCCC(C)(C)C2CC1=O (some centres not stated)
- Potency: inactive

Compound: O=C(/C=C/c1ccc(O)cc1)N[C@@H](Cc1ccc(O)cc1)C(=O)O
- Potency: inactive

Compound: COc1cc(N)c(Cl)cc1C(=O)NC[C@@H]1CCN2CCC[C@@H]12
- Potency: inactive

Compound: O=S(=O)(NCC1CC1)c1ccc(Nc2nccc(N3CCCc4cc(O)ccc43)n2)cc1
- Potency: 9.2 µM (active)

Compound: CN(C)CC1CCOC1(c1ccccc1)c1ccccc1 (configuration not stated)
- Potency: inactive

Compound: CN1C2CCC1CC(OC(=O)[C@H](CO)c1ccccc1)C2 (some centres not stated)
- Potency: inactive

Compound: CC[C@]12C=CCN3CC[C@@]4(c5cc([C@@]6(C(=O)OC)C[C@H]7C[C@@H](C(C)(F)F)CN(Cc8c6[nH]c6ccccc86)C7)c(OC)cc5N(C)[C@H]4[C@@](O)(C(=O)OC)[C@@H]1OC(C)=O)[C@@H]32
- Potency: 5.44 µM (active)

Compound: CC1OC(OC2C(CO)OC(OCC3OC(OC(=O)C45CCC(C)(C)CC4C4=CCC6C7(C)CCC(OC8OC(CO)C(O)C(OC9OC(CO)C(O)C(O)C9O)C8O)C(C)(C)C7CCC6(C)C4(C)CC5)C(O)C(O)C3O)C(O)C2O)C(O)C(O)C1OC1OC(CO)C(O)C(O)C1O (configuration not stated)
- activity change, negative = cytotoxicity: 9.79% [at 9.29 µM]
